# FAS TE block: FAS thioesterase domain inhibitors, primary screen, biochemical, fluorescence intensity, uHTS | inhibition, % at 15 µM | AID 602261, 2012 | Fatty acid synthase (Homo sapiens), P49327 | recombinant FAS-TE, OMFH fluorogenic substrate, fluorescence endpoint | 0.67% of 360,000 active;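 active means compounds whose normalised, plate-corrected inhibition of enzyme fluorescence in the single-dose primary screen is 50% or more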;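 further: 0% = DMSO with enzyme and 100% = substrate without enzyme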
# SMARCA2 act: SMARCA2 (BRM) function activators, primary screen, cell-based, luminescence, high throughput | MG213 cells, MMTV-luciferase reporter, dexamethasone, overnight | activation, % at 9.1 µM | 1% of 370,000 active | AID 652017, 2013; in the data active means activation above about 7.8%;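 further: 0% = vehicle wells and 100% = reference activator wells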
# GAA850 FXN act: FXN promoter activators, primary screen, cell-based, luciferase luminescence, HEK293 lucGAA850. HEK293 lucGAA850 FXN promoter luciferase reporter, 24 h; percent of 10 µM SAHA response. activation, % at 6 µM. 0.56% of 360,000 active;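 active means activation above the average of all compounds screened plus 3 SD, cutoff fixed separately per campaign, cut at about 7.5% in these data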;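 further: 0% = DMSO wells and 100% = 10 µM SAHA wells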
# proKLK7 act: proKLK7 zymogen activators, primary screen, biochemical, fluorescence intensity. Kallikrein-7 (Homo sapiens), P49862. purified proKLK7, EDANS-DABCYL substrate fluorescence; 100% is mature enzyme control, 0% vehicle. activation, % at 7 µM. 0.9% of 370,000 active;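 active means activation above the mean of all tested compounds plus 3 SD, computed per campaign excluding outliers beyond control limits, cut at about 13% in these data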
# GAA30 counter: GAA30 FXN promoter activators, confirmation, counter-screen for GAA850 frataxin promoter activator project, cell-based, luminescence, HEK293, lucGAA30, triplicate; shares compounds with GAA850 FXN act; HEK293 lucGAA30 FXN promoter luciferase, 24 h; DMSO = 0%, 5 µM ipriflavone = 100%; activation, % at 6 µM; 66% of 1,900 active; AID 588350, 2011;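 active means mean activation above the mean of solvent-only control wells plus 3 SD, cut at about 22% in these data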;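 further: counterscreen of GAA850 promoter hits where activity marks nonselective or luminescence artifacts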
# GAA850 confirm: FXN GAA850 promoter activators in reporter cells, confirmation, cell-based, luminescence, HEK293 lucGAA850, triplicate; activation, % at 6 µM; 86% of 1,900 active; AID 588351, 2011; shares compounds with GAA850 FXN act; HEK293 lucGAA850 FXN promoter luciferase reporter, 24 h; 100% = activation by SAHA;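 active means mean activation above a set limit taken from the primary screen, cut at about 8% in these data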;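 further: 0% = DMSO wells and 100% = 10 µM SAHA wells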
# Active calls of the source: *; . = no result shown. Only some compounds are listed: those with a hit (about 2.9% of all), similar ones and a draw of the others.
SMILES,FAS TE block,SMARCA2 act,GAA850 FXN act,proKLK7 act,GAA30 counter,GAA850 confirm
CCOC(=O)CS(=O)(=O)c1nc(-c2ccccc2)cc(C(F)(F)F)n1,27.0,-6.3,11.0*,0.9,-54.3,-23.4
Nc1nc2ccccc2cc1-c1cccs1,-3.2,3.8,7.8*,10.9,90.5*,34.2*
COc1cc(/C=N/O)ccc1OCc1ccccc1Cl,-1.0,2.6,12.5*,0.7,121.6*,38.3*
CC(C)(C)c1ccc(C(=O)c2cn[nH]c2-c2ccccc2O)cc1,-126.1,4.4,4.1,0.3,.,.
CN(C(=S)NC1CCCCC1)C1(c2ccccc2Cl)CCCCC1=O (stereo unspecified),17.0,0.7,8.8*,-0.2,12.9,9.2*
CCCc1nc2ccccc2c2nc(N)nn12,-8.0,1.5,8.5*,-0.6,15.6,7.3
O=C(c1sccc1-c1ccccc1)N1CCN(S(=O)(=O)c2ccccc2)CC1,17.1,-1.1,0.0,-0.9,.,.
Cc1ccc(NC(=O)C(NC2CCCc3ccccc32)c2ccccc2)c([N+](=O)[O-])c1 (stereo unspecified),21.7,1.5,9.6*,-0.9,15.3,17.1*
CC(C)CN(C(=O)CN1CCN(c2cccc(Cl)c2)CC1)c1c(N)n(CC(C)C)c(=O)[nH]c1=O,-5.2,-1.8,1.7,0.9,.,.
CCOC(=O)NC(C(Cl)(Cl)Cl)S(=O)(=O)c1ccccc1 (stereo unspecified),-1.6,2.7,0.7,0.3,.,.
CCOc1ccc(CCNC(=O)CSC(=S)N2CCCC2)cc1OCC,-6.4,-0.1,0.8,0.9,.,.
CN(C)C(=O)c1cccc(-c2cnc3c(NC=O)cc(-c4cccc(C(F)(F)F)c4)cn23)c1,5.7,-1.7,0.4,-0.9,.,.
COC(=O)c1c(NC(=O)CN2CCC3(O)CCCCC3C2c2cc(OC)ccc2OC)sc(C)c1C (stereo unspecified),48.6,-2.2,11.8*,-2.7,-0.4,9.9*
COC(=O)c1c(-c2ccccc2)csc1NC1=NS(=O)(=O)c2ccccc21,-6.1,4.5,8.9*,0.3,125.4*,43.4*
O=C(COC(=O)c1ccc(S(=O)(=O)N2CCOCC2)cc1)Nc1nc(-c2ccccc2)cs1,16.6,2.2,0.0,-0.5,.,.
Cc1c(C)c2ccc(OCC(=O)c3ccccc3)cc2oc1=O,16.2,-0.3,3.5,-4.8,.,.
O=c1[nH]c(CN2CCN(c3ncccn3)CC2)nc2c(Br)cc(Br)cc12,11.3,1.1,3.3,-0.2,.,.
O=C(COC(=O)C1CCC(=O)N1)Nc1ccc(Br)cc1 (stereo unspecified),-4.0,0.0,0.7,0.3,.,.
Cc1cccc(/C=N/NC(=O)c2cccc(Cl)c2)n1,-0.5,6.0,7.6*,-0.2,-65.6,-16.1
O=C(NC1CCCCC1)C(=O)c1c[nH]c2ccccc12,-1.1,2.3,8.3*,0.3,84.9*,27.7*
O=C1c2ccccc2C(=O)N1CCCCN(C(=O)c1ccc([N+](=O)[O-])cc1)c1ccc(Cl)cc1,-44.7,-1.3,2.0,0.5,.,.
N#C/C(=C\c1cccc(Oc2ccc(C(F)(F)F)cc2[N+](=O)[O-])c1)c1nc2ccccc2[nH]1,24.8,3.2,8.0*,0.1,22.7*,7.9*
Cc1ccc(C2CC(c3ccco3)n3ncnc3N2)cc1 (stereo unspecified),1.3,3.5,11.0*,-0.3,12.3,5.7
Cc1ccc2nc(/C(C#N)=C\c3ccc(Oc4ccc(C(F)(F)F)cc4[N+](=O)[O-])cc3)[nH]c2c1,0.2,1.6,-0.5,-0.8,.,.
CCCC(=O)N1CCN(c2ccc(NC(=O)c3ccc([N+](=O)[O-])o3)cc2Cl)CC1,12.9,-0.8,7.9*,0.4,19.6,24.5*
Cc1cc2oc(=O)cc(CN3CCOCC3)c2cc1C,-4.4,-0.9,-0.8,-0.3,.,.
COc1cccc2sc(NNC(=O)C3=COCCO3)nc12,-2.5,-0.8,8.2*,-0.1,86.3*,32.7*
